Assay outcomes deposited in PubChem BioAssay by several laboratories.
PP5 primary – PP5 (human) phosphatase inhibition. 320,000 tested, 0.18% active. P53041. purified PP5c, OMFP substrate fluorescence. inhibition, % at 6.7 µM;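 active = inhibition above the campaign's mean inhibition across all tested compounds plus 3 SD, cut at about 9.5% in these data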;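 also: 0% = DMSO only and 100% = 100 µM cantharidin control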
PREPL inh – inhibits the human prolyl oligopeptidase-like enzyme. Q4J6C6. AID 2751. 320,000 tested, 0.68% active. inhibition, % at 5.96 µM. recombinant PREPL, fluorescence polarization activity-based probe; in the data active = inhibition above about 43%;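 also: 0% = enzyme with DMSO and 100% = wells lacking enzyme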
PP1 counter – counter-screen for PP5 inhibitors: inhibitors of human PP1-alpha | AID 2235 | P62136 | inhibition, % at 6.7 µM | 320,000 tested, 0.9% active | purified PP1alpha, OMFP fluorescence;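 active = inhibition above the mean inhibition of all tested compounds plus 3 SD, computed separately for each screening campaign, cut at about 15% in these data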
TMEM16A act – activates or potentiates the mouse TMEM16A chloride channel; 340,000 tested, 0.3% active; B-score at 10 µM; AID 623877; HEK293 TMEM16A/YFP-H148Q/I152L, iodide quench fluorescence; stronger effect = lower value; Q8BHY3;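 active = fluorescence-ratio B-score plate-corrected deviation score at least 3 library SD below zero, with starting fluorescence score within 5 deviations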;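 also: channel opened by trigger with iodide after compound preincubation; score built on the fluorescence ratio of max minus min over baseline; more negative score means more quench and so TMEM16A activation or potentiation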
Target sequence (Q8BHY3 whole entry, looked up): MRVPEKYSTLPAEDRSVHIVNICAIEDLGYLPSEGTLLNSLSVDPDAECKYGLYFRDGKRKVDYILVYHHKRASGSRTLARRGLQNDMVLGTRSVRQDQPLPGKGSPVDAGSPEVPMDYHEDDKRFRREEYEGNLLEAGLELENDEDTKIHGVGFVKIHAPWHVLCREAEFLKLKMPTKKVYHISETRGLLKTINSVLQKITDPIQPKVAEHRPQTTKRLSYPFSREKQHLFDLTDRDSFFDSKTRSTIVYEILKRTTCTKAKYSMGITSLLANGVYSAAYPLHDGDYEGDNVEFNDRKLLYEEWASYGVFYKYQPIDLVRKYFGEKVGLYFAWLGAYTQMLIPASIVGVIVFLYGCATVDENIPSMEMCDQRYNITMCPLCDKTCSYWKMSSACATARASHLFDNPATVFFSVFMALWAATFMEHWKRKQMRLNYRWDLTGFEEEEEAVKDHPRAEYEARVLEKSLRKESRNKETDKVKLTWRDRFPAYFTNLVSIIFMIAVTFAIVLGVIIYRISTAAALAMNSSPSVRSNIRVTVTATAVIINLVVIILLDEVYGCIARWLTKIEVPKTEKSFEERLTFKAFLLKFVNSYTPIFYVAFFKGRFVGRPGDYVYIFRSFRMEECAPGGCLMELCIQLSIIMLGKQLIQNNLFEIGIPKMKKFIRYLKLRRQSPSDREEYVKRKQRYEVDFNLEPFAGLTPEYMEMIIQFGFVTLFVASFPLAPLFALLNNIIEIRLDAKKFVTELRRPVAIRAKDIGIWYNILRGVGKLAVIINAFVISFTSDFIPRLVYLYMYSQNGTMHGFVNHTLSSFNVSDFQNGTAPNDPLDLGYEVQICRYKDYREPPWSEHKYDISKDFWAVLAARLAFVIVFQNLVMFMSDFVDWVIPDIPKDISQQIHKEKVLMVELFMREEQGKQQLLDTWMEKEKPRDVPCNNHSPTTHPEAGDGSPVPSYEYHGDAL
ANO1 block – inhibitors of mouse TMEM16A calcium-activated chloride channel | Q8BHY3 | HEK293 TMEM16A/YFP iodide influx fluorescence, ionomycin | normalized B-score (activity score, 25-100; higher = stronger inhibition) at 10 µM | 310,000 tested, 1.2% active | AID 588511;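 active = ratio plate-corrected score three or more library SD toward inhibition, starting fluorescence score within five deviations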;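 also: score derived from kinetic fluorescence span divided by baseline fluorescence per well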
DNA FID counter – fluorescent intercalator displacement, NS3 helicase counter-screen. DNA fluorescent intercalator displacement, fluorescence. inhibition, % at 7.9 µM. 290,000 tested, 0.17% active. AID 1845; in the data active = inhibition above about 37%;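 also: 0% = vehicle and 100% = reference compound; higher means more ethidium bromide displaced from hairpin DNA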
Starred values were filed as active, the others as inactive; i = inactive; . = no result given. The list is not random: actives were taken first. Their share in the collection is about 2.7%.

SMILES	PP5 primary	PREPL inh	PP1 counter	TMEM16A act	ANO1 block	DNA FID counter
CCOC(=O)CC1C(=O)NCCN1C(=O)c1c(Cl)cccc1Cl (stereo unspecified)	2	5	-3	i	i	-3
COc1ccc(OC)c(C2C(C(=O)c3ccco3)=C(O)C(=O)N2CC2CCCO2)c1 (stereo unspecified)	2	-1	0	i	i	-25
CC(C)CN(C(=O)c1cccs1)C1CCS(=O)(=O)C1 (stereo unspecified)	.	.	.	i	.	.
CC(=O)NC1C(=O)N(CCN2CCOCC2)c2ccc(C)cc21 (stereo unspecified)	7	7	57*	i	i	5
C=CCNC(=O)COC(=O)c1ccc(Cl)c(S(N)(=O)=O)c1	1	-1	-6	-29*	i	-2
S=C(Nc1ccc(Oc2ccccc2)cc1)NC1CCCCCC1	4	0	3	i	100*	-11
CCOC(=O)C1=C(CSc2nc3c(cc2C#N)CN(C)CC3)OC(N)=C(C#N)C1c1ccc(F)cc1 (stereo unspecified)	5	19	16*	i	i	-1
Cc1ccc(NC(=O)C(C)OC(=O)c2ccc(Cl)nc2)cc1S(=O)(=O)N1CCOCC1 (stereo unspecified)	2	12	-6	i	i	.
Cc1cccnc1NC(=O)c1ccc(S(=O)(=O)N2CCC(C)CC2)cc1	0	3	16*	i	i	.
O=c1cc(-c2ccccc2)nc2nc(-c3ccco3)[nH]n12	1	-1	-2	i	i	-2
C/C(=N\NS(=O)(=O)c1ccccc1)c1cc(Cl)cc(Cl)c1O	-1	-8	2	i	100*	0
O=C(CSc1ccc(-c2nc3ccccc3[nH]2)cn1)Nc1ccc(S(=O)(=O)N2CCCC2)cc1	-4	-33	9	i	i	-6
Cc1ccc(S(=O)(=O)Nc2nc3ccccc3s2)cc1	3	-7	4	i	i	-15
COC(=O)c1ccc(C)cc1	.	19	.	i	.	.
CCN(CC)CCNC(=O)c1ccc(NC(=O)c2ccc(COc3ccccc3)cc2)cc1	.	.	.	i	i	38*
CCCN1CCN(CCCNC(=S)Nc2ccc3nc(N4CCN(CC)CC4)cc(C)c3c2)CC1	-2	17	0	i	i	37*
COCCNC(=O)CCC(=O)NNc1nc2ccccc2c2nc(-c3ccccc3)nn12	2	-5	-2	i	i	-23
C[C@H](NC(=O)c1[nH]cnc1C(=O)Nc1ccc(CNC(=O)OC(C)(C)C)cc1)C(=O)OCc1ccccc1	5	-4	4	i	100*	.
CCOC(=O)c1cnc2c(C)cccc2c1NCCCN1CCOCC1	2	2	-1	i	i	55*
COc1ccc(N2CCN(c3nc4c(c(=O)[nH]c(=O)n4C)n3Cc3cccc(C)c3)CC2)cc1	3	51*	1	i	i	-11
O=C(/C=C/c1cccc([N+](=O)[O-])c1)NCCSCc1cccc(Cl)c1	3	12	6	i	100*	-3
O=C(CCc1nnc2n(Cc3ccccc3)c(=O)c3ccccc3n12)NCCN1CCOCC1	-2	-4	-2	i	i	-3
CC(=O)Oc1ccc(Cl)cc1/C=C/c1ccc2ccccc2n1	1	11	2	i	i	-20
CC1(C)[C@@H](O)CC[C@]2(C)C3C(O)C=C4[C@H]5C[C@@](C)(C(=O)O)CC[C@]5(C)CC[C@]4(C)[C@]3(C)CC[C@@H]12 (stereo partly specified)	2	-1	3	.	100*	.
C#CCOCCOCCOCCNc1nc(N2CCN(C(=O)[C@H](Cc3ccc(O)cc3)n3cc([C@@H](N)CC(C)C)nn3)CC2)nc(N2CCN(C(=O)[C@H](Cc3ccc(O)cc3)n3cc([C@@H](N)CC(C)C)nn3)CC2)n1	4	21	11	.	i	57*
Cc1ccc(S(=O)(=O)N2[C@@H](c3ccccc3F)C(C(=O)O)=CC[C@H]2c2ccc(Cl)c(Cl)c2)cc1	1	0	11	i	100*	.
COc1ccc(C(=O)C(CCC(CNC(C)(C)C)C(=O)c2ccc(OC)cc2)CNC(C)(C)C)cc1 (stereo unspecified)	0	-27	-1	i	i	43*
O=P(Cc1cc(Br)cc(Br)c1OCCO)(c1ccccc1)c1ccccc1	-1	-2	-3	i	i	-32
O=c1cc(C(O)C[N+](=O)[O-])occ1OCc1ccccc1 (stereo unspecified)	1	6	0	i	i	.
